These results are taken from PubChem BioAssay (NCI).

This is part of a sample that, as a whole, favours compounds with a hit. Of some 79,000 tested, about 15% had one in any assay. A number with no mark means an inactive call. Active and inactive are the calls of the source. No stated cut-off is given here; in the data, active means growth inhibition above about 70%; inactive means the rest.

Test [1] can be described thus: NCI Yeast Anticancer Drug Screen. Data for the rad50 strain (AID 155).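 Further: 0% = growth of vehicle-only cultures of the same strain.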 Particulars: S. cerevisiae rad50 strain growth inhibition, hits give high values. An outline of the steps:
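Yeast carrying a defined DNA repair defect were exposed to test compounds, and growth was compared with vehicle-treated controls to give percent inhibition.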

A short description of test [2]: NCI Yeast Anticancer Drug Screen. Data for the mec2-1 strain (AID 157). Particulars: S. cerevisiae mec2-1 strain, hits give high values. An outline of the steps: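 Readout is yeast growth inhibition, normalised to vehicle-treated controls, in the mec2-1 strain exposed to compound.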
Test [3] is described as follows: NCI Yeast Anticancer Drug Screen. Data for the sgs1 mgt1 strain (AID 161).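 Further: 0% = growth of cultures given vehicle only.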 Conditions: S. cerevisiae sgs1 mgt1 strain, hits give high values. Summed up: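 Growth of a repair-deficient yeast mutant was monitored after compound treatment and expressed as inhibition relative to vehicle-treated cultures.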
A short description of test [4]: NCI Yeast Anticancer Drug Screen. Data for the cln2 rad14 strain (AID 165).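 Further: 0% = growth equal to vehicle treated cultures.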 Conditions: S. cerevisiae cln2 rad14 strain, hits give high values. Summed up: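 Relative to vehicle controls, growth inhibition of compound-treated cln2 rad14 yeast was recorded.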
A short description of test [5]: NCI Yeast Anticancer Drug Screen. Data for the bub3 strain (AID 167). Conditions: S. cerevisiae bub3 mutant strain, hits give high values. An outline of the steps: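 Compounds were applied to a genetically altered yeast strain carrying a cell-cycle control defect. Growth inhibition was scored against vehicle-treated controls.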
Test [6] is described as follows: NCI Yeast Anticancer Drug Screen. Data for the mlh1 rad18 strain (AID 175). Conditions: S. cerevisiae mlh1 rad18 strain growth inhibition, hits give high values. Summed up: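 Test agents were incubated with a yeast strain of defined genotype (DNA damage repair defect). Inhibition of growth was derived by comparison with vehicle-exposed cultures.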
The mark [7] stands for this setting: at 5.0 µM (retest, dose inferred, filed as 0.5).
The mark [8] stands for this setting: at 50.0 µM (retest, dose inferred, filed as 5.0).

In the case of `NNc1ccc(Cl)cc1Cl`, the growth inhibition in test [1] (setting [7]) is 79% (active); in test [1] (setting [8]), 97% (active); in test [1] (at 50.0 µM), 98.4% (active); in test [2] (setting [7]) it was 54%; in test [2] (setting [8]), 99% (active); in test [2] (at 50.0 µM), 99.4% (active). Further, the growth inhibition in test [3] (setting [7]) is 66%; in test [3] (setting [8]) it was 98% (active); in test [3] (at 50.0 µM), 50.6%; in test [4] (setting [7]), 75% (active); in test [4] (setting [8]), 99% (active); in test [4] (at 50.0 µM) it was 58.6%. For the same compound, the growth inhibition in test [5] (setting [7]) was 85% (active); in test [5] (setting [8]), 98% (active); in test [5] (at 50.0 µM) it was 98.8% (active); in test [6] (setting [7]), 77% (active); in test [6] (setting [8]), 98% (active); in test [6] (at 50.0 µM), 48.1%.
`OC(c1cc(-c2ccc(Cl)cc2)nc2c(Cl)cccc12)C1CCCCN1` (centres undefined): the growth inhibition is 73% (active) in test [1] (setting [7]); 93% (active) in test [1] (setting [8]); 99.8% (active) in test [1] (at 50.0 µM); 26% in test [2] (setting [7]); 55% in test [2] (setting [8]); 99.8% (active) in test [2] (at 50.0 µM). The growth inhibition in test [3] (setting [7]) is 93% (active); in test [3] (setting [8]) it was 100% (active); in test [3] (at 50.0 µM), 99.9% (active); in test [4] (setting [7]) it was 20%; in test [4] (setting [8]), 66%; in test [4] (at 50.0 µM), 99% (active). Further, the growth inhibition was 28% in test [5] (setting [7]); 93% (active) in test [5] (setting [8]); 99.5% (active) in test [5] (at 50.0 µM); 69% in test [6] (setting [7]); 88% (active) in test [6] (setting [8]); 99.5% (active) in test [6] (at 50.0 µM).
Regarding `O=C(c1ccccc1)c1cc2ccccc2oc1=O`, the growth inhibition in test [1] (setting [7]) was 1%; in test [1] (setting [8]), 71% (active); in test [1] (at 50.0 µM), 63.1%; in test [2] (setting [7]) it was 5%; in test [2] (setting [8]), 35%; in test [2] (at 50.0 µM), 13.3%. Besides, the growth inhibition is 1% in test [3] (setting [7]); 63% in test [3] (setting [8]); 60.5% in test [3] (at 50.0 µM); 4% in test [4] (setting [7]); 52% in test [4] (setting [8]); 37.8% in test [4] (at 50.0 µM). In addition, the growth inhibition in test [5] (setting [7]) is -6%; in test [5] (setting [8]), 61%; in test [5] (at 50.0 µM), 10.8%; in test [6] (setting [7]) it was 9%; in test [6] (setting [8]), 81% (active); in test [6] (at 50.0 µM) it was 79% (active).
Take `COc1cc(OC)c(/C=C/c2c3ccccc3cc[n+]2C)c(OC)c1`: the growth inhibition in test [1] (setting [7]) was 66%; in test [1] (setting [8]) it was 77% (active); in test [1] (at 50.0 µM), 61.6%; in test [2] (setting [7]) it was 33%; in test [2] (setting [8]), 54%; in test [2] (at 50.0 µM), 49.5%. Moreover, the growth inhibition was 67% in test [3] (setting [7]); 84% (active) in test [3] (setting [8]); 69.5% in test [3] (at 50.0 µM); 46% in test [4] (setting [7]); 64% in test [4] (setting [8]); 9.85% in test [4] (at 50.0 µM). Besides, the growth inhibition is 67% in test [5] (setting [7]); 79% (active) in test [5] (setting [8]); 59.3% in test [5] (at 50.0 µM); 50% in test [6] (setting [7]); 68% in test [6] (setting [8]); 54.1% in test [6] (at 50.0 µM).
Turning to `Cc1cc(C(N)=O)cc(C)c1C(=O)OCCCl`, the growth inhibition is -4% in test [1] (setting [7]); -1% in test [1] (setting [8]); 31.7% in test [1] (at 50.0 µM); -5% in test [2] (setting [7]); -2% in test [2] (setting [8]); 66.4% in test [2] (at 50.0 µM). In addition, the growth inhibition was -4% in test [3] (setting [7]); -2% in test [3] (setting [8]); -4.05% in test [3] (at 50.0 µM); -3% in test [4] (setting [7]); -8% in test [4] (setting [8]); -114% in test [4] (at 50.0 µM). Further, the growth inhibition in test [6] (setting [7]) is -57%; in test [6] (setting [8]), 0%; in test [6] (at 50.0 µM) it was 58.1%.
Take `O=C(CCc1ccccc1)ON1C(=S)NC(c2ccccc2)(c2ccccc2)C1=S`: the growth inhibition is 14% in test [1] (setting [7]); 42% in test [1] (setting [8]); 29.7% in test [1] (at 50.0 µM); 0% in test [2] (setting [7]); 22% in test [2] (setting [8]); 55.7% in test [2] (at 50.0 µM). Also, the growth inhibition in test [3] (setting [7]) is -11%; in test [3] (setting [8]), 64%; in test [3] (at 50.0 µM) it was 63.3%; in test [4] (setting [7]), 16%; in test [4] (setting [8]), 59%; in test [4] (at 50.0 µM), 70.2% (active). Also, the growth inhibition in test [5] (setting [7]) was 0%; in test [5] (setting [8]), 47%; in test [5] (at 50.0 µM), 79.2% (active); in test [6] (setting [7]) it was 13%; in test [6] (setting [8]), 61%; in test [6] (at 50.0 µM), 72.4% (active).
`NC(=S)Nc1ccc2c(c1)Cc1ccccc1-2`: the growth inhibition in test [1] (setting [7]) was 2%; in test [1] (setting [8]) it was 29%; in test [1] (at 50.0 µM), 64.5%; in test [2] (setting [7]), -4%; in test [2] (setting [8]) it was 3%; in test [2] (at 50.0 µM) it was -0.4%. Further, the growth inhibition in test [3] (setting [7]) was 2%; in test [3] (setting [8]) it was 23%; in test [3] (at 50.0 µM), 59.9%; in test [4] (setting [7]), -5%; in test [4] (setting [8]), -10%; in test [4] (at 50.0 µM) it was 23.4%. Also, the figures for the growth inhibition in test [6] (setting [7]), in test [6] (setting [8]) and in test [6] (at 50.0 µM) were 7%, 38% and 60.4%, respectively.
For the compound `CN(C)c1ccc(/C=C/c2ccnc3ccccc23)cc1`, the growth inhibition in test [1] (setting [7]) was -6%; in test [1] (setting [8]), 95% (active); in test [1] (at 50.0 µM), 78.1% (active); in test [2] (setting [7]), 0%; in test [2] (setting [8]) it was 97% (active); in test [2] (at 50.0 µM), 84.5% (active). The growth inhibition in test [3] (setting [7]) is -1%; in test [3] (setting [8]), 97% (active); in test [3] (at 50.0 µM), 92.3% (active); in test [4] (setting [7]), -10%; in test [4] (setting [8]), 35%; in test [4] (at 50.0 µM), -15.1%. Also, the growth inhibition in test [5] (setting [7]) was -1%; in test [5] (setting [8]) it was 97% (active); in test [5] (at 50.0 µM), 91.5% (active); in test [6] (setting [7]), 19%; in test [6] (setting [8]), 93% (active); in test [6] (at 50.0 µM), 89.1% (active).
With `Cc1oc2c(C)c3oc(=O)cc(C)c3cc2c1CCl`, the growth inhibition is 27% in test [1] (setting [7]); 94% (active) in test [1] (setting [8]); 54.4% in test [1] (at 50.0 µM); 32% in test [2] (setting [7]); 97% (active) in test [2] (setting [8]); 75.5% (active) in test [2] (at 50.0 µM). The growth inhibition was 27% in test [3] (setting [7]); 95% (active) in test [3] (setting [8]); 87% (active) in test [3] (at 50.0 µM); 19% in test [4] (setting [7]); 89% (active) in test [4] (setting [8]); 67.5% in test [4] (at 50.0 µM). The growth inhibition in test [5] (setting [7]) is 41%; in test [5] (setting [8]), 97% (active); in test [5] (at 50.0 µM), 84.1% (active); in test [6] (setting [7]), 47%; in test [6] (setting [8]), 96% (active); in test [6] (at 50.0 µM), 90.7% (active).
In the case of `CC1(C)N=c2cc3c(cc2N1c1ccc(Cl)cc1)=Nc1ccccc1N3c1ccc(Cl)cc1`, the growth inhibition in test [1] (setting [7]) is 17%; in test [1] (setting [8]), -4%; in test [1] (at 50.0 µM) it was 96.1% (active); in test [2] (setting [7]), 7%; in test [2] (setting [8]), -4%; in test [2] (at 50.0 µM) it was 94.2% (active). For the same compound, the growth inhibition in test [3] (setting [7]) is 16%; in test [3] (setting [8]) it was 1%; in test [3] (at 50.0 µM) it was 97.1% (active); in test [4] (setting [7]), 10%; in test [4] (setting [8]), -4%; in test [4] (at 50.0 µM) it was 95.2% (active). Moreover, the growth inhibition in test [5] (setting [7]) was 7%; in test [5] (setting [8]) it was 1%; in test [5] (at 50.0 µM), 94% (active); in test [6] (setting [7]) it was 35%; in test [6] (setting [8]) it was -5%; in test [6] (at 50.0 µM), 96.3% (active).
